In PubChem BioAssay (EPA / NIEHS) one finds outcome and AC50 data, which are given here for 12 compounds.

For assay [1], the system named is Sodium/Iodide Symporter (NIS), SLC5A5 (gene 6528). Nature of the assay: CPHEA_Stoker_NIS_Inhibition_RAIU: CPHEA's Radioactive Iodide Uptake (RAIU) Assay for Sodium/Iodide Symporter (NIS) Inhibition, Stoker and Laws Labs (AID 2283841). In outline: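 Iodide uptake read as CPM of intracellular 125I (final 329 pM) after 2 h room-temperature exposure in HEPES-buffered HBSS, pH 7.4. Human NIS-expressing HEK293T cells; six concentrations 0.001–100 uM, 0.5% DMSO, normalised to DMSO wells.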

Assay [2] can be described thus: CPHEA_Stoker_NIS_Cytotoxicity: Cytotoxicity Assessment for CPHEA's Radioactive Iodide Uptake (RAIU) Assay for Sodium/Iodide Symporter (NIS) Inhibition, Stoker and Laws Labs (AID 2283897).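 For AC50: active means loss of ATP signal versus DMSO meaning cytotoxicity.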 An outline of the steps:
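CellTiter-Glo ATP luminescence gauged viability in HEK293T cells expressing human NIS after 2 h chemical exposure. Concentrations ran 0.001–100 uM in 0.5% DMSO; DMSO served as baseline for the loss-of-signal fit.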

Assay [3] can be described thus: ATG_XTT_Cytotoxicity_XSP2: Cytotoxicity Assessment in the Attagene TRANS-FACTORIAL Multi-Species (XSP2) HepG2 Assay (AID 2283837). An outline of the steps: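 HepG2 cells, transiently transfected with multiple reporter constructs, exposed to chemical for 24 h. Cell number assessed with XTT fluorescence read-out; loss of signal fitted relative to DMSO.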
Assay [4] deals with human Thyroid hormone Receptor alpha (TRa), THRA (gene 7067) (UniProt P10827). The assay is described as follows: ATG_hTRa_XSP2: Attagene TRANS-FACTORIAL Multi-Species (XSP2) HepG2 Assay for human Thyroid hormone Receptor alpha (TRa) (AID 2283838). An outline of the steps:
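HepG2 cells were transiently transfected with GAL4-UAS reporter units for chimeric human TRa-Gal4 and dosed for 24 hours, with 3 nM 6-alpha-fluorotestosterone and 1.5 nM norgestrel present. Reporter mRNA was quantified by RT-PCR, FAM labelling and capillary electrophoresis, with gain of signal fitted versus DMSO.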

In assay [5] the target is frog Thyroid hormone Receptor alpha (TRa), thra-a (gene 397942) (UniProt P15204). The assay is described as follows: ATG_frTRa_XSP2: Attagene TRANS-FACTORIAL Multi-Species (XSP2) HepG2 Assay for frog Thyroid hormone Receptor alpha (TRa) (AID 2283839). An outline of the steps: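 Frog thyroid receptor alpha was tested as an exogenous NR-Gal4 fusion in transiently transfected HepG2 cells. After 24 h chemical treatment, reporter mRNA induction was quantified by RT-PCR and capillary electrophoresis, with gain-of-signal analysed relative to DMSO.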

Assay [6] addresses human Thyroid hormone Receptor beta (TRb), THRB (gene 7068) (UniProt P10828). The assay is described as follows: ATG_hTRb_XSP2: Attagene TRANS-FACTORIAL Multi-Species (XSP2) HepG2 Assay for human Thyroid hormone Receptor beta (TRb) (AID 2283840).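 Note: actives raise reporter mRNA so potency reflects agonist-like gain of signal.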 In outline: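 In this cell-based multiplex, HepG2 liver cells carrying transfected GAL4-UAS reporter constructs are exposed to chemical for 24 hours, then reporter transcripts are measured by RT-PCR with capillary electrophoresis, scored as gain of signal against DMSO.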

Assay [7] is described as follows: CEETOX_H295R_11DCORT_noMTC: CeeTox H295R High-throughput Steroidogenesis Assay for 11-Deoxycortisol (11DCORT), maximum tolerated concentration (MTC) filtered results only (AID 2283911; active = hit-call score of the fitted dose curve at least 0.9, where 1 is the maximum; inactive = score below 0.9). Conditions: actives raise or lower the signal. In outline: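 Readout is 11-deoxycortisol in culture medium by reverse-phase HPLC with MS/MS, after 48 h chemical treatment of forskolin-primed H295R cells. Values are relative to DMSO and unfiltered for cytotoxicity.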

Assay [8] in a line: CEETOX_H295R_OHPREG_noMTC: CeeTox H295R High-throughput Steroidogenesis Assay for OH-Pregnenolone (OHPREG), maximum tolerated concentration (MTC) filtered results only (AID 2283912; active = hit-call score of the fitted dose curve at least 0.9, where 1 is the maximum; inactive = score below 0.9). Conditions: actives raise or lower the signal. An outline of the steps: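 H295R cells prestimulated 48 h with 10 uM forskolin, then exposed 48 h to compound (0.1% DMSO). 17alpha-hydroxypregnenolone in medium measured by MTBE extraction and HPLC-MS/MS; bidirectional fit vs DMSO, concentrations not MTT/MTC-filtered.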

A short description of assay [9]: CEETOX_H295R_OHPROG_noMTC: CeeTox H295R High-throughput Steroidogenesis Assay for OH-Progesterone (OHPROG), maximum tolerated concentration (MTC) filtered results only (AID 2283914; active = hit-call score of the fitted dose curve at least 0.9, where 1 is the maximum; inactive = score below 0.9). Conditions: actives raise or lower the signal. An outline of the steps: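 H295R cells prestimulated 48 h with 10 uM forskolin, then exposed 48 h to chemical (0.1% DMSO final). 17alpha-hydroxyprogesterone in medium quantified by HPLC-MS/MS after MTBE extraction; bidirectional fitting versus DMSO, concentrations not MTC-filtered.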

The nature of assay [10]: CEETOX_H295R_CORTISOL_noMTC: CeeTox H295R High-throughput Steroidogenesis Assay for Cortisol, maximum tolerated concentration (MTC) filtered results only (AID 2283916; active = hit-call score of the fitted dose curve at least 0.9, where 1 is the maximum; inactive = score below 0.9). Conditions: actives raise or lower the signal. An outline of the steps: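 H295R human adrenal cells prestimulated 48 h with 10 uM forskolin, then exposed 48 h to chemical in 0.1% DMSO; cortisol in medium quantified by HPLC-MS/MS; bidirectional fit vs DMSO baseline, concentrations not MTT-filtered for MTC.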

Assay [11] in a line: CEETOX_H295R_CORTIC_noMTC: CeeTox H295R High-throughput Steroidogenesis Assay for Corticosterone (CORTIC), maximum tolerated concentration (MTC) filtered results only (AID 2283917; active = hit-call score of the fitted dose curve at least 0.9, where 1 is the maximum; inactive = score below 0.9). Conditions: actives raise or lower the signal. In outline: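 H295R adrenal cells pre-stimulated 48 h with 10 uM forskolin, then exposed 48 h to chemical in 0.1% DMSO; corticosterone in medium quantified by HPLC-MS/MS, fitted bidirectionally versus DMSO without MTT-based concentration filtering.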

Assay [12] in a line: CEETOX_H295R_DOC_noMTC: CeeTox H295R High-throughput Steroidogenesis Assay for DOC, maximum tolerated concentration (MTC) filtered results only (AID 2283918; active = hit-call score of the fitted dose curve at least 0.9, where 1 is the maximum; inactive = score below 0.9). Conditions: actives raise or lower the signal. An outline of the steps: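 H295R cells prestimulated 48 h with 10 uM forskolin, then exposed 48 h to chemical in 0.1% DMSO. 11-Deoxycorticosterone in medium measured by MTBE extraction and HPLC-MS/MS; bidirectional fit vs DMSO, no MTC filter.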

Assay [13] is described as follows: CEETOX_H295R_ESTRADIOL_noMTC: CeeTox H295R High-throughput Steroidogenesis Assay for Estradiol, maximum tolerated concentration (MTC) filtered results only (AID 2283919; active = hit-call score of the fitted dose curve at least 0.9, where 1 is the maximum; inactive = score below 0.9). Conditions: actives raise or lower the signal. In outline: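 H295R human adrenal cells pre-stimulated 48 h with 10 uM forskolin, then exposed 48 h to chemical (0.1% DMSO final). Estradiol in medium measured by HPLC-MS/MS after MTBE extraction and dansyl derivatization; bidirectional fit versus DMSO, concentrations not MTT-filtered.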

The nature of assay [14]: CEETOX_H295R_PROG_noMTC: CeeTox H295R High-throughput Steroidogenesis Assay for Progesterone (PROG), maximum tolerated concentration (MTC) filtered results only (AID 2283920; active = hit-call score of the fitted dose curve at least 0.9, where 1 is the maximum; inactive = score below 0.9). Conditions: actives raise or lower the signal. An outline of the steps:
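H295R cells, prestimulated 48 h with 10 uM forskolin, exposed 48 h to chemical in 0.1% DMSO. Medium progesterone quantified by MTBE extraction and HPLC-MS/MS; bidirectional fit versus DMSO, concentrations not MTT-filtered.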

A short description of assay [15]: CEETOX_H295R_ESTRONE_noMTC: CeeTox H295R High-throughput Steroidogenesis Assay for Estrone, maximum tolerated concentration (MTC) filtered results only (AID 2283921; active = hit-call score of the fitted dose curve at least 0.9, where 1 is the maximum; inactive = score below 0.9). Conditions: actives raise or lower the signal. An outline of the steps: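 H295R cells prestimulated 48 h with 10 uM forskolin, then exposed 48 h to chemical in 0.1% DMSO; medium estrone measured by HPLC-MS/MS after MTBE extraction and dansyl derivatization, fitted bidirectionally versus DMSO without MTT-based MTC filtering.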

Results filed as inconclusive are left out. Active and inactive are the calls of the source. Rule for the calls, unless noted: active = hit-call score of the fitted dose curve at least 0.9, where 1 is the maximum; inconclusive = response in the unintended direction; inactive = score below 0.9.

frog Thyroid hormone Receptor alpha (TRa), thra-a (gene 397942), sequence (P15204 whole entry, looked up, the tested form may be a part): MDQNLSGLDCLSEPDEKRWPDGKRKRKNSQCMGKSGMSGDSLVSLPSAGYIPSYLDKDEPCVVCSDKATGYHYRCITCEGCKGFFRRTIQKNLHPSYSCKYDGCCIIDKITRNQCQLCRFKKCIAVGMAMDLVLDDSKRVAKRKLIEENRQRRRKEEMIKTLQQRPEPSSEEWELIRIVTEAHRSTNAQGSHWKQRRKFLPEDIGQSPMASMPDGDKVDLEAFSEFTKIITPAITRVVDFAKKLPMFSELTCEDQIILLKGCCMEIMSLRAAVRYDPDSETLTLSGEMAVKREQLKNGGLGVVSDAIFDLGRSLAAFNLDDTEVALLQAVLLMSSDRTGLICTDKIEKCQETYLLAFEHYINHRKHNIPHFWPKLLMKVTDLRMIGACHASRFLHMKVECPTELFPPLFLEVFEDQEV
human Thyroid hormone Receptor beta (TRb), THRB (gene 7068), sequence (P10828 whole entry, looked up, the tested form may be a part): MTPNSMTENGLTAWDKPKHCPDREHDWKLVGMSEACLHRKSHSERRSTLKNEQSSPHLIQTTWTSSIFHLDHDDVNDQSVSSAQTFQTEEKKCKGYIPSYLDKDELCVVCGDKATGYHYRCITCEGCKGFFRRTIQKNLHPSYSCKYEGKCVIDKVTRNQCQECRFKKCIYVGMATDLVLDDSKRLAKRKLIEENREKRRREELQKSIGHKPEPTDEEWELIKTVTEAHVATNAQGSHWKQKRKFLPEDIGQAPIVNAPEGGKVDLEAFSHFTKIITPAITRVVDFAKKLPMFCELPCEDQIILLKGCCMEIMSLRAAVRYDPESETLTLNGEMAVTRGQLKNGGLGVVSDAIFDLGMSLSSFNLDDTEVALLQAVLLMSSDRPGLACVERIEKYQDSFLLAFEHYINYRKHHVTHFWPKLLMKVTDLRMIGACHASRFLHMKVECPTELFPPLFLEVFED
human Thyroid hormone Receptor alpha (TRa), THRA (gene 7067), sequence (P10827 whole entry, looked up, the tested form may be a part): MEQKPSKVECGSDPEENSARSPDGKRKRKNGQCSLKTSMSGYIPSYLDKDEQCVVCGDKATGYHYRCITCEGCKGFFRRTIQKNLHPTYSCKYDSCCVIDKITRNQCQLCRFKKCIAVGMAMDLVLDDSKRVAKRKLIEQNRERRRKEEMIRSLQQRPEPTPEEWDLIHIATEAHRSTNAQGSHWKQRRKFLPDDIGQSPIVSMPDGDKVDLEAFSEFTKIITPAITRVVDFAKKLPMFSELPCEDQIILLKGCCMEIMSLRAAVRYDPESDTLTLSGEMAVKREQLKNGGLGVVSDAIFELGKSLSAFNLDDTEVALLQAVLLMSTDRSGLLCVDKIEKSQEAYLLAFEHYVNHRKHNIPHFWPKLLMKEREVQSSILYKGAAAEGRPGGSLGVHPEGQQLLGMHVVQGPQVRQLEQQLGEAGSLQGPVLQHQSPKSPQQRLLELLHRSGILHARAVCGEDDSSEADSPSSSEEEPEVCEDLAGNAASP

In the case of `CCCCCOC(=O)COc1cc(N2C(=O)C3=C(CCCC3)C2=O)c(F)cc1Cl`, the outcome in assay [1] and in [2] was inactive.
As for `CCN(Cc1c(F)cccc1Cl)c1c([N+](=O)[O-])cc(C(F)(F)F)cc1[N+](=O)[O-]`, the compound was called inactive in [3], in assay [4], in [5], in assay [6], in [1] and in assay [2].
As for `c1ccc(Nc2ccccc2)cc1`, the result in [1] and in assay [2] was inactive.
Turning to `CCCCOC(=O)C(C)Oc1ccc(Oc2ccc(C(F)(F)F)cn2)cc1` (stereo not drawn), the result in assay [1] and in assay [2] was inactive.
For the compound `C#CCOC(=O)[C@@H](C)Oc1ccc(Oc2ncc(Cl)cc2F)cc1`, the result in [1] and in assay [2] was inactive.
As for `COC(=O)c1ccccc1C(=O)O`, the call in [7], in [8], in assay [9], in assay [10], in assay [11] and in [12] was inactive. Moreover, the compound was classed as inactive in assay [13], in assay [14] and in assay [15].
For the compound `CCCN(CCC)C(=O)SCC`, the outcome in assay [1] and in [2] was inactive.
As to `C=CCOC(Cn1ccnc1)c1ccc(Cl)cc1Cl` (stereo not drawn), the compound was called inactive in [4], in assay [1] and in assay [2].
As for `CC(=O)S[C@@H]1CC2=CC(=O)CC[C@]2(C)[C@H]2CC[C@@]3(C)[C@@H](CC[C@@]34CCC(=O)O4)[C@H]12`, the call in assay [4], in [5] and in assay [6] was inactive.
By AC50 is commonly meant the concentration at which the activity in the assay is half-maximal. On to `CC(=O)[C@H]1CC[C@H]2[C@@H]3CCC4=CC(=O)CC[C@]4(C)[C@H]3CC[C@]12C`, for which the AC50 was 84.4 µM (active) in [1] and 9.92 µM (active) in assay [2].
Consider `CCCCCCC(C)OC(=O)COc1nc(F)c(Cl)c(N)c1Cl` (stereo not drawn), for which the AC50 in assay [1] was 11.3 µM (active). The result in [2] was inactive.
Regarding `CCCCC(CC)CN1C(=O)C2C3C=CC(C3)C2C1=O` (stereo not drawn), the call in [5] and in assay [1] was inactive. Also, in assay [2], the AC50 is 50 µM (active).
